# Measured values as given in PubChem BioAssay AID720517 (National Center for Advancing Translational Sciences (NCATS), 2013).
# Records with an inconclusive call do not appear. Unmarked numbers belong to inactive results. Calls come from the whole dose curve; as a rule, active = well fitted activation curve with a large enough effect; inconclusive = small, poorly fitted or top-dose-only effect; inactive = flat fitted curve, though single readings scatter.
# Assay: qHTS for Inhibitors of Cell Surface uPA Generation: FP59 Counterscreen for Cherry-picked Compounds; note: 0% is about no effect
# Settings: FP59 anthrax toxin cytotoxicity counterscreen, cells; series mostly up to 115 µM; activity (protection from FP59): at the top concentration
row,Structure (SMILES),activity (protection from FP59)
1,Cc1ccc(S(=O)(=O)NCC(=O)N/N=C/c2ccc(Cl)cc2)cc1,-0.814%
2,O=C(Nc1cccc(C2=NCCN2)c1)Nc1cccc(C2=NCCN2)c1,-1.55%
3,CCOC(=O)CN1C(=O)N[C@@H](c2ccco2)C(C(=O)OC)=C1C,3.64%
4,CCC1(C)NC(=O)N(CC(=O)Nc2sc3c(c2C(N)=O)CCC3)C1=O (centres undefined),-0.768%
5,CCCCOc1ccc(S(=O)(=O)N2CCCCC2)cc1,-0.712%
6,COC(=O)[C@]1(Cc2ccccc2)N[C@H](CN(C)C(=O)Nc2ccccc2)[C@@H]2C(=O)N(Cc3ccccc3)C(=O)[C@@H]21,7.99%
7,COc1cc(/C=N/NC(=O)c2cc(-c3ccco3)nc3ccccc23)cc(OC)c1O,-1.46%
8,COc1ccc(CC(=O)Nc2nc(C)cs2)cc1OC,-1.52%
9,CC(OC(=O)c1cccc(-n2cnnn2)c1)C(=O)Nc1ccc(F)c(F)c1F (centres undefined),-1.35%
10,COc1ccc(C(C)=O)cc1CSC(=N)N,0.0633%
11,CCc1ccc(NCc2nc(-c3ccccc3)no2)cc1,0.485%
12,Cc1cccc(Nc2ccc(NCc3ccccc3)nn2)c1,-1.23%
13,COc1ccc(C(CNC(=O)C(C)Oc2ccc(Br)cc2)N2CCCC2)cc1 (centres undefined),-1.39%
14,O=C(CCCC(=O)N(c1cccc(F)c1)C(C(=O)NC1CCCC1)c1ccc(O)cc1)Nc1ccccn1 (centres undefined),-1.23%
15,O=c1[nH]c2c(s1)C(c1ccc(O)cc1)C1C3CCC(C3)C1S2 (centres undefined),0.364%
16,O=C(NCCCn1ccnc1)C(=O)NCC(c1cccnc1)N1CCN(c2ccc(F)cc2)CC1 (centres undefined),0.365%
17,COc1cccc(NC(=O)N2C3CCCC2CC(NC(C)=O)C3)c1 (centres undefined),-0.276%
18,CS(=O)(=O)N1CCC(C(=O)Nc2ccccc2)CC1,-1.14%
19,CC(C)(C)OC(=O)NCCCCCNC(=O)c1[nH]cnc1C(=O)Nc1ccc(Cl)cc1,-1.08%
20,CCSC1=NCCN1S(=O)(=O)c1ccc(Cl)cc1,-1.47%

row,Structure (SMILES),activity (protection from FP59)
1,O=C(CCCC(=O)N1CCN(c2ccccc2F)CC1)c1ccccc1,-1.35%
2,O=C(NC1CCCC1)c1nc2c(nnn2Cc2ccccc2Cl)c(=O)[nH]1,-0.974%
3,CC(=O)COc1ccc2c(-c3cccc([N+](=O)[O-])c3)cc(=O)oc2c1,-0.595%
4,CC1(C)CC(=O)C([N+](=O)[O-])=C(NCCCC(=O)O)C1,-0.402%
5,Cc1ccc2oc(C(=O)N(Cc3ccc(N(C)C)cc3)C3CCS(=O)(=O)C3)c(C)c2c1 (centres undefined),3.1%
6,O=C(NNC(=O)c1ccc2ccccc2c1)Nc1ccc(F)cc1,-1.26%
7,CC1=CC(C)C(C[N+]2(C)CCCCC2)C(C)C1 (centres undefined),-1.54%
8,O=C(CNS(=O)(=O)c1ccc(F)cc1)Nc1ccccc1,-1.19%
9,C[C@H](CO)N1C[C@H](C)[C@@H](CN(C)C(=O)Nc2ccccc2)Oc2c(NS(=O)(=O)c3ccccc3)cccc2C1=O,-1.23%
10,O=C(CSC1=NS(=O)(=O)c2ccccc2N1)Nc1nccs1,-1.26%
11,O=C(Nc1ccc(N2CCOCC2)cc1)c1ccc(Cl)c(S(=O)(=O)N2CCCC2)c1,-1.51%
12,CCOc1cc(C)c(S(=O)(=O)N2CCCCC2)cc1C,-0.954%
13,O=[N+]([O-])c1ccc(SCc2ccncc2)nc1,-0.905%
14,Cc1ccc(C(CC(=O)N2CCCC2)c2ccccc2)c(O)c1 (centres undefined),-0.648%
15,O=C(NCC1CCCO1)c1ccc(NC(=O)c2ccc([N+](=O)[O-])cc2)cc1 (centres undefined),-1.25%
16,O=C(c1cc(COc2c(F)cccc2F)on1)N1CCc2ccccc2C1,-0.72%
17,CN(C)c1cccc(Oc2nc3c(c(=O)n(C)c(=O)n3C)n2C)c1,-1.39%
18,Cc1cccc(NC(=O)C2CCCN(S(=O)(=O)c3cccc4cccnc34)C2)c1 (centres undefined),-1.41%
19,CCCC1=NN(C(=O)Cc2ccc(OC)cc2)C(O)(C(F)(F)F)C1 (centres undefined),-1.35%
